Assay results reported in ChEMBL document CHEMBL3988442, “University of Dundee, Small-Polar-MMV Screening Library” (2021).

The molecules below were run against T1, Proteasome subunit beta (Trypanosoma cruzi) (UniProt O96673) (assay: Trypanosoma cruzi proteasome chymotrypsin-like activity (TcProtChymo) assay.). Details: 9.37 µM.
T1 sequence (whole entry): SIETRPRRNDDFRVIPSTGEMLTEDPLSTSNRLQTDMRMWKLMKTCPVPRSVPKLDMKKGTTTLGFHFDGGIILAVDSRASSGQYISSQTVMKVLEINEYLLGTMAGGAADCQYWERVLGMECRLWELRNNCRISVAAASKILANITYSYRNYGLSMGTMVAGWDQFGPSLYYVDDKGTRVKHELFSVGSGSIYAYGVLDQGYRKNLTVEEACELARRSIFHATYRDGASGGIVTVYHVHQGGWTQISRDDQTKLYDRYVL
Format: functional
Design: scale not given: direction of the effect not stated beside the values

Row | Structure (SMILES) | Percent Effect
1 | CC(C)c1nc(C2CCCN2CC(=O)Nc2ccc(Cl)cn2)no1 (stereo not drawn) | 8.23%
2 | CCN(CC1CCOC1)C(=O)Nc1ccc(-n2cncn2)nc1 (stereo not drawn) | 9.3%
3 | O=C(NCc1nn(-c2ccccc2)c2c1CCC2)NC1CC1 | 2.65%
4 | CC1CN(CC2CCCCC2)CCN1c1ccc2nncn2n1 (stereo not drawn) | 16.1%
5 | O=C1C(NCc2nnc3n2CCCC3)CCCN1c1cccc(F)c1 (stereo not drawn) | 16.8%
6 | O=C(Cc1cccnc1)N1CCC(OCc2ccccc2)CC1 | 13.2%
7 | CCn1ccnc1CN1CCC(N(C)Cc2ncc(C)o2)C1 (stereo not drawn) | 12.5%
8 | NC(=O)c1cc(C2CCCN(CCCOc3ccccc3)C2)n[nH]1 (stereo not drawn) | 1.79%
9 | CC(NC(=O)N(C)CCCOc1ccc(F)cc1)c1nncn1C (stereo not drawn) | 17.4%
10 | CN(Cc1noc(C2CC2)n1)C1CCN(Cc2nnc(C3CC3)o2)C1 (stereo not drawn) | 17.4%
11 | CN(Cc1ccc(F)cc1)[C@@H]1CN(C(=O)c2cccs2)C[C@H]1O | 17.6%
12 | CCn1ncc(Br)c1CN(C)S(=O)(=O)c1ccc(C)cc1 | 15.3%
13 | Cc1cccc(C(=O)N2CCCCC2c2ccc(CN(C)C)cc2)n1 (stereo not drawn) | 21.2%
14 | Cc1cccc(CN2CCc3nnc(CN4CCCC4=O)n3CC2)n1 | 8.67%
15 | CC(C)c1nccn1-c1cccc(C2CCCN(C3CCCC3)C2)n1 (stereo not drawn) | 15.6%
16 | Cc1ccc2cc(C(=O)NCCn3nc4ccccn4c3=O)[nH]c2c1 | 16.3%
17 | Cc1csc(Nc2nccnc2C2CCCN2C(=O)C(C)C)n1 (stereo not drawn) | 9.69%
18 | CC(C)(C)c1cn2nc(N3CCCC3Cn3cncn3)sc2n1 (stereo not drawn) | 17.1%
19 | CCNC(=O)c1ccc(CNCc2c(C)nn(C)c2N(C)C)cc1 | 22.3%
20 | CN(C)c1cc(C(=O)N2CCN(S(C)(=O)=O)CC2)ccn1 | 6.23%

Row | Structure (SMILES) | Percent Effect
21 | Cn1ccnc1CN1CCN(Cc2noc(-c3ccccc3)n2)CC1 | 7.55%
22 | COCC(C)N(C)C(=O)c1nc(S(C)(=O)=O)n2ccccc12 (stereo not drawn) | -0.256%
23 | CS(=O)(=O)NCC1CCCN(C(=O)COc2ccc(F)cc2)C1 (stereo not drawn) | 3.5%
24 | CCN(Cc1cccc2c1OCO2)C(=O)C(C)c1cccnc1 (stereo not drawn) | -0.702%
25 | Cc1nc(CN2CCC(N(C)Cc3noc(C4CC4)n3)C2)oc1C (stereo not drawn) | 18.8%
26 | COC(=O)CC(c1cnn(C)c1)c1oc(C)cc(=O)c1O (stereo not drawn) | 6.85%
27 | Cc1cnn(CC2CCCN2C(=O)c2ccc(OC(C)C)nc2)c1 (stereo not drawn) | -5.89%
28 | CN1[C@H](CN2CCCC2)C[C@@H]2CN(C(=O)Cc3cccs3)CC[C@@H]21 | 5.75%
29 | CC(C)CN1CCC2(CCN(C(=O)c3ccc(F)cc3)CC2)C1=O | 6.27%
30 | CC(=O)N1N=C(c2ccccc2)OC1C(=O)NCCC1=CCCCC1 (stereo not drawn) | 7.55%
31 | CCC1CN(C(=O)c2ccc(Cl)cc2O)CCN1C(C)C (stereo not drawn) | 6.34%
32 | Cn1cc(-c2nc(CN3CCc4c(ncn4C4CC4)C3)cs2)cn1 | 3.33%
33 | O=C(NCCn1nc2ccccn2c1=O)c1cccc2[nH]ncc12 | 21.9%
34 | COc1ncccc1CNC(=O)NCCNC(=O)c1ccco1 | 16%
35 | Cc1cnn(CCNCc2nnc(C3CC3)o2)c1 | 16%
36 | COc1ccc(S(N)(=O)=O)cc1C(=O)N(C)Cc1cc(C)on1 | 16%
37 | O=S(=O)(CCCN1CCCC1Cn1cncn1)c1ccccc1 (stereo not drawn) | 17.4%
38 | O=C(NCC(=O)N1CCc2ccccc2C1)c1ccoc1 | 18.1%
39 | CC(=O)N1[C@H](CN(C)C)C[C@@H]2CN(C(=O)c3cccc(F)c3)CC[C@@H]21 | 14.2%

Species: Homo sapiens
Assay: To identify inhibition of the IFN signalling (Jak-Stat) pathway via expression of an eGFP reporter gene under the control of an IFN-stimulated response element (ISRE) containing MxA promoter.
Format: functional
Design: scale not given: direction of the effect not stated beside the values
Details: 30 µM

Row | Structure (SMILES) | Percent Effect
40 | CC(C)c1nc(C2CCCN2CC(=O)Nc2ccc(Cl)cn2)no1 (stereo not drawn) | 4.35%
41 | CCN(CC1CCOC1)C(=O)Nc1ccc(-n2cncn2)nc1 (stereo not drawn) | 5.11%
42 | O=C(NCc1nn(-c2ccccc2)c2c1CCC2)NC1CC1 | -3.46%
43 | CC1CN(CC2CCCCC2)CCN1c1ccc2nncn2n1 (stereo not drawn) | 58.1%
44 | O=C1C(NCc2nnc3n2CCCC3)CCCN1c1cccc(F)c1 (stereo not drawn) | 19.1%
45 | O=C(Cc1cccnc1)N1CCC(OCc2ccccc2)CC1 | 24.2%
46 | CCn1ccnc1CN1CCC(N(C)Cc2ncc(C)o2)C1 (stereo not drawn) | 14.6%
47 | NC(=O)c1cc(C2CCCN(CCCOc3ccccc3)C2)n[nH]1 (stereo not drawn) | 0.734%
48 | CC(NC(=O)N(C)CCCOc1ccc(F)cc1)c1nncn1C (stereo not drawn) | 8.6%
49 | CN(Cc1noc(C2CC2)n1)C1CCN(Cc2nnc(C3CC3)o2)C1 (stereo not drawn) | 20.4%
50 | CN(Cc1ccc(F)cc1)[C@@H]1CN(C(=O)c2cccs2)C[C@H]1O | 10.6%
51 | CCn1ncc(Br)c1CN(C)S(=O)(=O)c1ccc(C)cc1 | 14%
52 | Cc1cccc(C(=O)N2CCCCC2c2ccc(CN(C)C)cc2)n1 (stereo not drawn) | 5.13%
53 | Cc1cccc(CN2CCc3nnc(CN4CCCC4=O)n3CC2)n1 | 9.65%
54 | CC(C)c1nccn1-c1cccc(C2CCCN(C3CCCC3)C2)n1 (stereo not drawn) | 2.2%
55 | Cc1ccc2cc(C(=O)NCCn3nc4ccccn4c3=O)[nH]c2c1 | 19.6%
56 | Cc1csc(Nc2nccnc2C2CCCN2C(=O)C(C)C)n1 (stereo not drawn) | 5.46%
57 | CC(C)(C)c1cn2nc(N3CCCC3Cn3cncn3)sc2n1 (stereo not drawn) | 12.8%
58 | CCNC(=O)c1ccc(CNCc2c(C)nn(C)c2N(C)C)cc1 | 2.98%
59 | CN(C)c1cc(C(=O)N2CCN(S(C)(=O)=O)CC2)ccn1 | 25.7%

Row | Structure (SMILES) | Percent Effect
60 | Cn1ccnc1CN1CCN(Cc2noc(-c3ccccc3)n2)CC1 | 13.5%
61 | COCC(C)N(C)C(=O)c1nc(S(C)(=O)=O)n2ccccc12 (stereo not drawn) | 24.6%
62 | CS(=O)(=O)NCC1CCCN(C(=O)COc2ccc(F)cc2)C1 (stereo not drawn) | 12.5%
63 | CCN(Cc1cccc2c1OCO2)C(=O)C(C)c1cccnc1 (stereo not drawn) | 4.49%
64 | Cc1nc(CN2CCC(N(C)Cc3noc(C4CC4)n3)C2)oc1C (stereo not drawn) | 12.6%
65 | COC(=O)CC(c1cnn(C)c1)c1oc(C)cc(=O)c1O (stereo not drawn) | 8.46%
66 | Cc1cnn(CC2CCCN2C(=O)c2ccc(OC(C)C)nc2)c1 (stereo not drawn) | -3.81%
67 | CN1[C@H](CN2CCCC2)C[C@@H]2CN(C(=O)Cc3cccs3)CC[C@@H]21 | 2.07%
68 | CC(C)CN1CCC2(CCN(C(=O)c3ccc(F)cc3)CC2)C1=O | -20.9%
69 | CC(=O)N1N=C(c2ccccc2)OC1C(=O)NCCC1=CCCCC1 (stereo not drawn) | 26.2%
70 | CCC1CN(C(=O)c2ccc(Cl)cc2O)CCN1C(C)C (stereo not drawn) | 12.9%
71 | Cn1cc(-c2nc(CN3CCc4c(ncn4C4CC4)C3)cs2)cn1 | 8.83%
72 | O=C(NCCn1nc2ccccn2c1=O)c1cccc2[nH]ncc12 | 13.6%
73 | COc1ncccc1CNC(=O)NCCNC(=O)c1ccco1 | 18.4%
74 | Cc1cnn(CCNCc2nnc(C3CC3)o2)c1 | 32.1%
75 | COc1ccc(S(N)(=O)=O)cc1C(=O)N(C)Cc1cc(C)on1 | 15.7%
76 | O=S(=O)(CCCN1CCCC1Cn1cncn1)c1ccccc1 (stereo not drawn) | 2.97%
77 | O=C(NCC(=O)N1CCc2ccccc2C1)c1ccoc1 | 23.4%
78 | CC(=O)N1[C@H](CN(C)C)C[C@@H]2CN(C(=O)c3cccc(F)c3)CC[C@@H]21 | 14.5%
